# Results from PubChem BioAssay (Tox21).
# A number with no mark means an inactive call. Records with an inconclusive call do not appear. A call without a number means that no potency is given here. The source made the active and inactive calls. Unless noted, calls come from the whole dose curve; as a rule, active = well fitted curve in the direction sought with a large enough effect in the repeat runs; inconclusive = weak or mixed curves; inactive = no such curve, though single readings can be large; an effect the other way counts as inactive or inconclusive.
# How the values were obtained:
# [1] = qHTS assay to identify small molecule antagonists of the sonic hedgehog signaling (Shh) pathway (AID 1259369; calls by dose curve; note: nearly all actives have a fitted effect of over 45% in size)
# Method in brief: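 Conditioned medium drives Shh signalling in 3T3Gli1-Luc cells; compounds in DMSO co-applied, 24hr at 37 C, then luciferase luminescence.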
# [2] = qHTS assay to identify small molecule agonists of the androgen receptor (AR) signaling pathway in the presence of an antagonist - cell viability counter screen (AID 1259379);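 note: MDA-kb2 human breast cancer cells carrying an MMTV luciferase reporter; series mostly up to about 92 µM; nearly all actives have a fitted effect of over 25% in size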
# Method in brief: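 A CellTiter-Fluor read-out measured viability of MDA-kb2 reporter cells (MMTV promoter with AR and GR response elements). Treatment: nilutamide 3.0uM final with compounds at 15 concentrations, 16 hr, 37C, 0% CO2.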
# [3] = qHTS assay to identify small molecule agonists of the estrogen receptor beta (ER-beta) signaling pathway - cell viability counter screen (AID 1259380); note: nearly all actives have a fitted effect of over 30% in size; note: potency is the fitted concentration of half-maximal effect
# Method in brief: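 Cells used were ER-beta-UAS-bla HEK293T in medium with 2% charcoal-stripped FBS. They were treated for 16 hr at 37C. Viability came from CellTiter-Glo luminescence.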
# [4] = qHTS assay to identify small molecule antagonists of the estrogen receptor beta (ER-beta) signaling pathway - cell viability counter screen (AID 1259382); note: series mostly up to about 92 µM; nearly all actives have a fitted effect of over 55% in size
# Method in brief: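 Agonist-stimulated (1nM E2) ER-beta-UAS-bla HEK293T cells are incubated with library compounds for 16 hr at 37C. Cell viability is then assessed in the reporter-assay wells by adding CellTiter-Glo and reading luminescence after 30 min.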
# [5] = biological target: Estrogen receptor (Homo sapiens) (UniProt P03372); assay: qHTS assay to identify small molecule agonists of the estrogen receptor alpha (ER-alpha) signaling pathway in the presence of an antagonist (AID 1259383; calls by dose curve; note: top concentration of the series differs between compounds; nearly all actives have a fitted effect of over 15% in size)
# Sequence of Estrogen receptor (Homo sapiens) (P03372 whole entry, looked up): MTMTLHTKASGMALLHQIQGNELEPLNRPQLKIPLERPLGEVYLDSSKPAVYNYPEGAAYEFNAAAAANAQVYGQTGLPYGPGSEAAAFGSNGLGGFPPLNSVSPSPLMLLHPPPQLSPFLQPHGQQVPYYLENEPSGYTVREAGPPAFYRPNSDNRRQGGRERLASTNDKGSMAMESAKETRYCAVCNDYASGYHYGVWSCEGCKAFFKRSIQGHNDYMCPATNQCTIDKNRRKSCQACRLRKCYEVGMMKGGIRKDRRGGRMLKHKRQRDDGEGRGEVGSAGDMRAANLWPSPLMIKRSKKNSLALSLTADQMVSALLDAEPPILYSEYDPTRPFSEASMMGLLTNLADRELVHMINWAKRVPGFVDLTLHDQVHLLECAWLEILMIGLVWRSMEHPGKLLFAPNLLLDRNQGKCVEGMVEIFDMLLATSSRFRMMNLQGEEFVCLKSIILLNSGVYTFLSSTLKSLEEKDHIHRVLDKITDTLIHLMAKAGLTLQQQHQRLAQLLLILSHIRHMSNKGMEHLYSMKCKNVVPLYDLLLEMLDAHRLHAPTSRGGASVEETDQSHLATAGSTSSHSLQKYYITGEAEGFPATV
# Method in brief: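 Using VM7Luc4E2 cells seeded 24hr before treatment, antagonist ICI-182,780 (10.0nM final) was added, followed by compounds at 15 concentrations. Plates incubated 22hr; ONE-Glo luminescence quantified reporter activity.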
# [6] = qHTS assay to identify small molecule agonists of the estrogen receptor alpha (ER-alpha) signaling pathway in the presence of an antagonist - cell viability counter screen (AID 1259386);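 note: series mostly up to about 92 µM; cells exposed to compounds for 22 h at 37 °C before the viability read; nearly all actives have a fitted effect of over 30% in size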
# Method in brief: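 ICI-182,780 at 10.0nM final accompanies the compound titration (15 concentrations, 22hr, 37C) on VM7Luc4E2 cells. The CellTiter-Fluor fluorescence readout runs in the same wells as the luciferase assay.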
# [7] = biological target: Progesterone receptor (Homo sapiens) (UniProt P06401); assay: qHTS assay to identify small molecule agonists of the progesterone receptor (PR) signaling pathway (AID 1346784; calls by dose curve; note: nearly all actives have a fitted effect of over 30% in size; note: potency is the fitted concentration of half-maximal effect)
# Sequence of Progesterone receptor (Homo sapiens) (P06401 whole entry, looked up): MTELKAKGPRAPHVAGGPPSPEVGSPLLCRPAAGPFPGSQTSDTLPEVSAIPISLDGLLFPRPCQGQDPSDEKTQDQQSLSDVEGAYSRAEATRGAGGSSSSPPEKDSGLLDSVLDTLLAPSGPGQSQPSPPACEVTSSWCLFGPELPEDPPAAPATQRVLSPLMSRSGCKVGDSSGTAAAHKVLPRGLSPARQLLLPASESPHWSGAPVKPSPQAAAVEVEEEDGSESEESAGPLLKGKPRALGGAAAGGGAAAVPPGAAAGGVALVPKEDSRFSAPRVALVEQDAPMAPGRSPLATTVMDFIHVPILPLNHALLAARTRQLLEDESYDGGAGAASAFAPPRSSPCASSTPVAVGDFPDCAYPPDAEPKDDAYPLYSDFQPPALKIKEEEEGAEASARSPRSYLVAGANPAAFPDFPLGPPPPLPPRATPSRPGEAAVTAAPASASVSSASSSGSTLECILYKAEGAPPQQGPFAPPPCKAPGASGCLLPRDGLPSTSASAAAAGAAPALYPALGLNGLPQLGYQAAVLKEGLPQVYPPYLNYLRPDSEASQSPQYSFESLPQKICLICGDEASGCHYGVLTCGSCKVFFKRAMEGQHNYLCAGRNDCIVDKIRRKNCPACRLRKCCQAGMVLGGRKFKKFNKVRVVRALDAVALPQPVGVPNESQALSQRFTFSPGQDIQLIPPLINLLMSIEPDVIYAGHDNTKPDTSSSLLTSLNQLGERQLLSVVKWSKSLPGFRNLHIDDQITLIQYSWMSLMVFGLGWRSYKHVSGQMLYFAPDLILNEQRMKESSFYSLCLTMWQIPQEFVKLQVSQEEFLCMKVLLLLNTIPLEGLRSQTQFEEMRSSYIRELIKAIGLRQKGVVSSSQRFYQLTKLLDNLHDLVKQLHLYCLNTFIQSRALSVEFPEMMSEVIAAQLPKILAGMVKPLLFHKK
# Method in brief: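 Agonist qHTS: compounds pinned onto 3,000 PR-UAS-bla HEK 293T cells per well in charcoal-stripped serum medium, 16hr at 37C, then beta-lactamase activity measured by LiveBLAzer FRET fluorescence after 2 hours at room temperature.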
# [8] = biological target: Progesterone receptor (Homo sapiens) (UniProt P06401); assay: qHTS assay to identify small molecule antagonists of the progesterone receptor (PR) signaling pathway (AID 1346795; active = well fitted inhibition curve with a large enough effect in the signal ratio in the repeat runs, not every such curve was filed as active; the % refers to the signal ratio)
# Method in brief: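 Antagonist mode with agonist R5020 at 1 nM final and 16 hr incubation at 37C. Reporter was beta-lactamase driven by UAS in HEK293T (PR-UAS-bla), 2% charcoal-stripped serum; signal from LiveBLAzer FRET substrate, 2 hr at room temperature.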
# [9] = qHTS assay to identify small molecule antagonists of the progesterone receptor (PR) signaling pathway - cell viability counter screen (AID 1346798); note: series mostly up to about 92 µM; nearly all actives have a fitted effect of over 50% in size
# Method in brief: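 Cytotoxicity read as CellTiter-Glo luminescence (30 min, room temperature) in the same wells as the beta-lactamase readout. HEK293T PR-UAS-bla cells in charcoal-stripped 2% FBS received compound and R5020, then 16 h at 37C, 5% CO2.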
# [10] = qHTS assay to identify small molecule agonists of the progesterone receptor (PR) signaling pathway - cell viability counter screen (AID 1346799; calls by dose curve; note: nearly all actives have a fitted effect of over 45% in size)
# Method in brief: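 Cytotoxicity measured by CellTiter-Glo luminescence (30 min, RT) in the same wells as the PR beta-lactamase agonist read. Those HEK293T cells had 16 h compound treatment at 37 C in 2% charcoal-stripped FBS medium.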
# [11] = qHTS assay to identify small molecule antagonists of the TGF-beta/Smad signaling pathway - cell viability counter screen (AID 1346824); note: nearly all actives have a fitted effect of over 50% in size
# Method in brief: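 SBE-bla HEK 293T cells were plated overnight at 37 C, then given compounds in DMSO plus TGF-beta1 (added as 0.25 ng/mL solution) for 5 hr. After the bla read, CellTiter-Glo was added to the same wells and luminescence read after 30 min at room temperature.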
# [12] = qHTS assay to identify small molecule agonists of the TGF-beta/Smad signaling pathway - cell viability counter screen (AID 1346829); note: top concentration of the series differs between compounds; nearly all actives have a fitted effect of over 45% in size
# Method in brief: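 HEK 293T SBE-bla line, 5 hr compound exposure at 37 C, multiplexed CellTiter-Glo viability read by luminescence.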
# [13] = qHTS assay to identify small molecule agonists of the TGF-beta/Smad signaling pathway (AID 1346859; active = well fitted activation curve with a large enough effect in the signal ratio in the repeat runs, not every such curve was filed as active; the % refers to the signal ratio; note: series mostly up to about 77 µM)
# Method in brief: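 Fluorescence (ex 405 nm; em 460 and 530 nm) was read 2 h after LiveBLAzer FRET substrate at RT. The preceding compound treatment of overnight-plated SBE-bla HEK293T cells lasted 5 h at 37 C.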
# [14] = biological target: Thyrotropin-releasing hormone receptor (Homo sapiens) (UniProt P34981); assay: qHTS assay to identify small molecule antagonists of the thyrotropin-releasing hormone receptor (TRHR) signaling pathway (AID 1346877; active = well fitted inhibition curve with a large enough effect in the repeat runs, not every such curve was filed as active; note: series mostly up to about 51 µM)
# Sequence of Thyrotropin-releasing hormone receptor (Homo sapiens) (P34981 whole entry, looked up): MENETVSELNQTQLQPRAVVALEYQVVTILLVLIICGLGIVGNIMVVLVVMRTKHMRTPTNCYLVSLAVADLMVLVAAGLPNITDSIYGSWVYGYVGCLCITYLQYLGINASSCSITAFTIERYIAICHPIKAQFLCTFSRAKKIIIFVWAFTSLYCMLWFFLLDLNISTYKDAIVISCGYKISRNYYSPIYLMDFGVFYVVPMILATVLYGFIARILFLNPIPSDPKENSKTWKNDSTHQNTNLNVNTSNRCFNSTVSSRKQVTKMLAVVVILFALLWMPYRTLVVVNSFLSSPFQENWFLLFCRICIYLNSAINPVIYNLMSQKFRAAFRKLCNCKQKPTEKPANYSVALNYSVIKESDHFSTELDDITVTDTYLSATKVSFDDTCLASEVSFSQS
# Method in brief: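 Screening used HEK293 cells engineered with TRHR, with a brief 5 min room-temperature compound exposure preceding addition of TRH to 1 nM. The read-out was kinetic calcium-dye fluorescence, concentration-response from 15 doses in triplicate.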
# [15] = biological target: Thyrotropin-releasing hormone receptor (Homo sapiens) (UniProt P34981); assay: qHTS assay to identify small molecule agonists of the thyrotropin-releasing hormone receptor (TRHR) signaling pathway (AID 1346891; calls by dose curve; note: series mostly up to about 58 µM)
# Method in brief: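 Agonist-mode intracellular calcium readout: kinetic fluorescence over 3 min at 1 s intervals after compound addition to TRHR-HEK293 cells (18 h seeded, 2 h dye-loaded at 37 C). Fifteen concentrations, triplicates.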
# [16] = qHTS assay to identify small molecule agonists or antagonists of the thyroid stimulating hormone receptor (TSHR) signaling pathway - wild type cell line counter screen (AID 1259384; calls by dose curve)
# Method in brief: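 Wild-type HEK293 cells were plated 18 h at 37 C/5% CO2, pin-dosed with compound plus Ro20-1724 medium, held 30 min at room temperature, then given cAMP-d2 and anti-cAMP-cryptate; fluorescence was read after 1 h. Fifteen concentrations, triplicate.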
# [17] = biological target: Thyrotropin receptor (Homo sapiens) (UniProt P16473); assay: qHTS assay to identify small molecule antagonists of the thyroid stimulating hormone receptor (TSHR) signaling pathway (AID 1259385; calls by dose curve; note: nearly all actives have a fitted effect of over 20% in size)
# Sequence of Thyrotropin receptor (Homo sapiens) (P16473 whole entry, looked up): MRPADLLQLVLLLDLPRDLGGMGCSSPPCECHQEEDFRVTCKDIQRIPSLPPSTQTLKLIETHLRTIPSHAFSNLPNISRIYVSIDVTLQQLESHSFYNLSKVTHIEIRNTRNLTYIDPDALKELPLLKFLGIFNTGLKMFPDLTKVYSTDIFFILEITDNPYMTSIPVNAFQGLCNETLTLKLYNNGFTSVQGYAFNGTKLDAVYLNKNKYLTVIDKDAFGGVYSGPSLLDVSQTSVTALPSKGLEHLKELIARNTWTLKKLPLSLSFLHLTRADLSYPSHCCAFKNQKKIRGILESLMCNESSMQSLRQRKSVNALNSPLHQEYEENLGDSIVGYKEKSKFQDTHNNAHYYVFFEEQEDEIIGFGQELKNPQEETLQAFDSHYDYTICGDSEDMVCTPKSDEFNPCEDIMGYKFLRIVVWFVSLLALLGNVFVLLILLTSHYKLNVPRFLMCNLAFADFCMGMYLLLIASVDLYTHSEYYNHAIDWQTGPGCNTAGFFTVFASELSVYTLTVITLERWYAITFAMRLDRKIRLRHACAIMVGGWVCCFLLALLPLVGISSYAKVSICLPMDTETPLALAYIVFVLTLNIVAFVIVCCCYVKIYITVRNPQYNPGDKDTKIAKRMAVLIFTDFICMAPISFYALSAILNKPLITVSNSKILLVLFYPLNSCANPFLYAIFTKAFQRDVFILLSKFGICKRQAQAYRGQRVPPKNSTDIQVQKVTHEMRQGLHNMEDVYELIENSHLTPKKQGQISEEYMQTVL
# Method in brief: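 TSHR-HEK293 cells were plated and held 18 h at 37C/5% CO2, then given compound plus Ro20-1724 and stimulated with TSH at 1.5 ng/mL final. After 30 min at room temperature, cAMP was detected with cAMP-d2/anti-cAMP-cryptate (1 h) by fluorescence.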
# [18] = biological target: Androgen receptor (Homo sapiens) (UniProt P10275); assay: qHTS assay to identify small molecule agonists of the androgen receptor (AR) signaling pathway in the presence of an antagonist (AID 1259381; calls by dose curve; note: nearly all actives have a fitted effect of over 15% in size)
# Sequence of Androgen receptor (Homo sapiens) (P10275 whole entry, looked up): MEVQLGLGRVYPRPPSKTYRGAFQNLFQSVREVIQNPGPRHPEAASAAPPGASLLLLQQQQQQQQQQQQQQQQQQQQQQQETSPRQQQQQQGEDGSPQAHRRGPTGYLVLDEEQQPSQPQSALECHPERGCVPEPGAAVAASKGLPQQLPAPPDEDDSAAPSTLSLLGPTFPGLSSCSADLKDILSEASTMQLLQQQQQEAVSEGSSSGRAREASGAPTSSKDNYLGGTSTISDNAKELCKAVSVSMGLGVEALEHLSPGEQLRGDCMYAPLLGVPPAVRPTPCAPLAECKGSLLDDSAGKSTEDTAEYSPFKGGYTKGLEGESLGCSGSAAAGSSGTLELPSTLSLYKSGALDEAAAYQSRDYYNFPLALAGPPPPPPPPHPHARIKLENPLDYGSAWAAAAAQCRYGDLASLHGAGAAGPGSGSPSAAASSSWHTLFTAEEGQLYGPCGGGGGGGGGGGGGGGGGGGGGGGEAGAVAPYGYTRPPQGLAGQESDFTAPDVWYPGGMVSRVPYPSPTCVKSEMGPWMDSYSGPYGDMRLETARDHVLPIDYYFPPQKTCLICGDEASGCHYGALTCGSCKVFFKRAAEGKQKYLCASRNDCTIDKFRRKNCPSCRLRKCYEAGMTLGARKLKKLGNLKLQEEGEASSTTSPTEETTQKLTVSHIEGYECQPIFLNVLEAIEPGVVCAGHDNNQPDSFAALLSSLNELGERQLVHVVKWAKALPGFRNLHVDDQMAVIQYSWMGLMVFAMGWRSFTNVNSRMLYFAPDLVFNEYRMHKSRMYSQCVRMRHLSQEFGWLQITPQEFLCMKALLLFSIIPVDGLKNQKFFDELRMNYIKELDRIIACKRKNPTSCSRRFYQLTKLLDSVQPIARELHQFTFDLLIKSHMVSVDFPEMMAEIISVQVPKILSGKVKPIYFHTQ
# Method in brief: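 Using human MDA-kb2 cells with an MMTV promoter–luciferase construct (AR and GR response elements), agonist activity is scored under 3.0uM nilutamide (final) co-treatment; 16hr incubation, 37C, luminescence readout via ONE-Glo.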
Compound,Potency [1],Potency [2],Potency [3],Potency [4],Potency [5],outcome [6],Potency [7],Potency [8],Potency [9],Potency [10],outcome [11],outcome [12],outcome [13],outcome [14],outcome [15],outcome [16],Potency [17],Potency [18]
CC(C)c1cccc(C(C)C)c1N,inactive,inactive,inactive,inactive,inactive,inactive,inactive,inactive,inactive,inactive,inactive,inactive,inactive,inactive,inactive,–,–,–
CCCCCCCCCCCCCCCCCC(=O)OCCCCCCCCCCCCCC(C)C,inactive,inactive,inactive,inactive,–,inactive,inactive,inactive,inactive,inactive,inactive,inactive,inactive,inactive,inactive,–,–,–
OCc1ccccn1,inactive,inactive,inactive,inactive,–,inactive,inactive,inactive,inactive,inactive,inactive,inactive,inactive,–,–,inactive,inactive,–
COC(C(=O)O)c1ccccc1 (stereo not given),inactive,inactive,inactive,inactive,–,inactive,inactive,inactive,inactive,inactive,–,inactive,inactive,–,–,–,–,–
CCCCC=O,inactive,inactive,inactive,inactive,–,inactive,inactive,inactive,inactive,–,inactive,inactive,inactive,inactive,inactive,inactive,inactive,–
CCCCCN(CCCCC)C(=O)C(CCC(=O)O)NC(=O)c1ccc(Cl)c(Cl)c1 (stereo not given),inactive,inactive,–,inactive,inactive,inactive,inactive,–,–,–,–,inactive,inactive,inactive,inactive,inactive,inactive,inactive
Cc1nc(-c2ccc(OCC(C)C)c(C#N)c2)sc1C(=O)O,inactive,inactive,–,inactive,inactive,inactive,inactive,–,inactive,inactive,inactive,inactive,–,–,–,inactive,–,inactive
CCO[Si](CCCN=C=O)(OCC)OCC,inactive,inactive,inactive,inactive,inactive,inactive,inactive,inactive,inactive,inactive,–,inactive,inactive,inactive,inactive,inactive,inactive,–
CC(C)c1ccc2oc3nc(N)c(C(=O)O)cc3c(=O)c2c1,inactive,inactive,23.7 µM (active),–,–,inactive,inactive,inactive,inactive,inactive,–,inactive,–,inactive,inactive,–,inactive,–
CC(=O)NC(Cc1ccccc1)C(=O)O (stereo not given),inactive,inactive,inactive,inactive,inactive,inactive,inactive,–,inactive,inactive,inactive,inactive,inactive,inactive,inactive,inactive,inactive,–
NC(=O)c1c(Cl)cccc1Cl,inactive,inactive,inactive,inactive,inactive,inactive,inactive,–,inactive,inactive,inactive,inactive,inactive,inactive,inactive,inactive,inactive,–
C#CC(O)CCCCC (stereo not given),inactive,inactive,inactive,inactive,–,inactive,27.5 µM (active),inactive,–,inactive,inactive,inactive,inactive,–,–,inactive,–,–
CO,inactive,inactive,inactive,inactive,–,inactive,inactive,inactive,inactive,inactive,inactive,inactive,inactive,inactive,inactive,inactive,–,–
CC(C)=CCC/C(C)=C/C(=O)O,inactive,inactive,inactive,inactive,–,inactive,inactive,inactive,inactive,inactive,inactive,inactive,inactive,inactive,inactive,–,–,–
CC(C)CCOC(=O)CC(C)C,inactive,inactive,inactive,inactive,–,inactive,inactive,inactive,inactive,inactive,inactive,inactive,inactive,inactive,inactive,–,–,–
C=C(C)C1CC=C(C)C(O)C1 (stereo not given),inactive,inactive,inactive,inactive,inactive,inactive,17.3 µM (active),–,inactive,–,inactive,inactive,inactive,inactive,inactive,–,inactive,–
C=C(C)C(=O)NCCC[N+](C)(C)C,inactive,inactive,inactive,inactive,inactive,inactive,inactive,inactive,–,inactive,inactive,inactive,inactive,–,–,–,–,–
CO[Si](CCCNCCC[Si](OC)(OC)OC)(OC)OC,inactive,inactive,inactive,inactive,inactive,inactive,inactive,–,inactive,inactive,–,inactive,inactive,inactive,inactive,inactive,inactive,–
